Measurements as given in PubChem BioAssay AID1233 (SRMLSC, 2008).
Entries with a potency or affinity are not part of this list.

Molecular target: HMG-CoA reductase [Enterococcus faecalis] (UniProt Q9FD70)
Test: inhibitors of E. faecalis class II HMGR, confirmation, biochemical, Enterococcus faecalis (AID 1233);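 note: 0% = full reaction carrier wells and 100% = background wells lacking mevalonate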
Conditions: purified E. faecalis HMGR, NADPH absorbance 340 nm kinetics; series mostly up to 100 µM; inhibition: at the top concentration;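 active = a dose-response curve fit returns a half-maximal inhibitory concentration, extrapolated values included; inactive = the fit returns no such concentration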

inhibition, inactive:
Cn1c(SCC(=O)c2ccc(F)cc2)nnc1-c1cccnc1 -1.32%, CN(CCC#N)C(=O)COC(=O)c1ccc(Cl)c(S(=O)(=O)N(C)c2ccccc2)c1 2.03%, N#Cc1nc(COc2ccc(-c3ccccc3)cc2)oc1NCCCN1CCOCC1 -2.74%, CCN(CC)S(=O)(=O)c1ccc(C(=O)Nc2c3c(nn2C(C)(C)C)CS(=O)(=O)C3)cc1 -0.5%, CCOC(=O)Cc1csc(SCC(=O)c2c(N)n(CC(C)C)c(=O)n(C)c2=O)n1 -4.67%, COc1cc(-c2nnc(SC/C=C/c3ccccc3)n2N)cc(OC)c1OC -0.99%, CCc1ccc(NC(=O)CSCc2ccc(C(=O)O)cc2)cc1 -6.21%, CC(=O)Nc1ccc(S(=O)(=O)N2CCCC2C(=O)O)cc1 (stereo not drawn) 1.14%, Cc1cc(C)nc(N/N=C2/CCCC/C2=C\c2ccccc2)n1 -4.31%, CCCNC(=O)c1cc2c(C(F)(F)F)nn(C)c2s1 -1.54%, CCC(Sc1ccccn1)C(=O)Nc1cccc([N+](=O)[O-])c1 (stereo not drawn) -5.94%, O=C(O)c1cc(-c2ccc(N3CCOCC3)cc2)nn1-c1ccccc1Cl -0.41%, C=CCNC(=O)C(=O)NN=C1CCN(C)CC1 -0.09%, COC(=O)CC1COc2ccccc2N1C(=O)c1ccc(Br)cc1 (stereo not drawn) -1.47%, NC(=O)c1ccc2nc(NC(=O)c3ccc(N)cc3)sc2c1 -3.41%, COCCN(C(=O)CNC(=O)c1cccs1)C(C(=O)NC1CCCCC1)c1ccco1 (stereo not drawn) -0.13%, Cc1cccc(C(=O)N2CCC(=O)N(C(COCc3ccccc3)Cc3ccccc3)CC2)c1 (stereo not drawn) -2.57%, COC(=O)c1ccccc1NC(=O)NCc1ccco1 -2.25%
